Experimental data: PubChem BioAssay (Tox21)
“And” between values parts separate entries of the source, which are not always exact repeats. Identical values can stand only once. Records with an inconclusive call do not appear. A call without a number means that no potency is given here. A structure can be active in one record and inactive in another. The source made the active and inactive calls. The call rests on the fitted dose curve; in most records, active means well fitted curve in the direction sought with a large enough effect in the repeat runs; inconclusive means weak or mixed curves; inactive means no such curve, though single readings can be large; an effect the other way counts as inactive or inconclusive.

Tests used:
[1] = qHTS RealTime-Glo MT Cell Viability Assay in HepG2 cells - 40 hour (AID 1224870); further: nearly all actives have a fitted effect of over 50% in size
Outline: (§1)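 Real-time viability: cells seeded at 600 per well together with NanoLuc and cell-permeant prosubstrate, compounds added after 5 h incubation. Luminescence tracked at 0, 8, 16, 24, 32 and 40 h of exposure.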

[2] = A CellTox Green Cytotoxicity Assay to monitor cytotoxicity in HEK293 cells - 40 hour (AID 1224871); further: nearly all actives have a fitted effect of over 45% in size
Outline: (§2)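 Each value comes from one timepoint of a single continuous run in which HEK293 cells with CellTox Green were exposed to compound for up to 40 h at 37 C, dye fluorescence rising with cell death.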

[3] = qHTS RealTime-Glo MT Cell Viability Assay in HEK293 cells - 16 hour (AID 1224872); further: nearly all actives have a fitted effect of over 50% in size
Outline: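 Viability tracked continuously by luminescence as live cells reduce a prosubstrate for NanoLuc; HEK293 cells preincubated 5 h, compound-treated at 37 C, and read at 0, 8, 16, 24, 32 and 40 h.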

[4] = qHTS RealTime-Glo MT Cell Viability Assay in HepG2 cells - 8 hour (AID 1224873); further: nearly all actives have a fitted effect of over 55% in size
Outline: as §1

[5] = qHTS RealTime-Glo MT Cell Viability Assay in HEK293 cells - 40 hour (AID 1224874); conditions: RealTime-Glo luminescence; max response: stronger effect = lower value; further: nearly all actives have a fitted effect of over 50% in size
Outline: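 qHTS format; HEK293 cells with NanoLuc/prosubstrate reagent, 37 C/5% CO2 for 5 h pre-dosing; compounds 23 nL in DMSO; luminescence at each time point reflects viable cells.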

[6] = A CellTox Green Cytotoxicity Assay to monitor cytotoxicity in HEK293 cells - 24 hour (AID 1224875); further: nearly all actives have a fitted effect of over 45% in size
Outline: as §2

[7] = A CellTox Green Cytotoxicity Assay to monitor cytotoxicity in HepG2 cells - 16 hour (AID 1224876); further: nearly all actives have a fitted effect of over 45% in size
Outline: (§3)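 Continuous culture of HepG2 cells with a membrane-impermeant DNA dye; rising fluorescence marks dead cells. Compound exposure lasted up to 40 h at 37 C, with reads every 8 h from 0 h.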

[8] = qHTS RealTime-Glo MT Cell Viability Assay in HepG2 cells - 32 hour (AID 1224877); further: nearly all actives have a fitted effect of over 55% in size
Outline: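 Viability was tracked continuously by NanoLuc luminescence from prosubstrate reduced by living HepG2 cells, at successive time points over 40 h of compound exposure. Cells with reagent were preincubated 5 h at 37 °C before compound addition.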

[9] = A CellTox Green Cytotoxicity Assay to monitor cytotoxicity in HepG2 cells - 24 hour (AID 1224878); further: nearly all actives have a fitted effect of over 45% in size
Outline: as §3

[10] = A CellTox Green Cytotoxicity Assay to monitor cytotoxicity in HepG2 cells - 40 hour (AID 1224879); further: nearly all actives have a fitted effect of over 40% in size
Outline: as §3
Potency means the concentration at half of the fitted maximal effect.

| SMILES | Potency [1] | Potency [2] | Potency [3] | Potency [4] | max response [5] | Potency [6] | Potency [7] | Potency [8] | Potency [9] | Potency [10] | Potency [5] |
| --- | --- | --- | --- | --- | --- | --- | --- | --- | --- | --- | --- |
| Nc1ccc(S(N)(=O)=O)cc1 | inactive | inactive | inactive | inactive | 9.21% (inactive) and 0.884% (inactive) and 1.65% (inactive) | inactive | inactive | inactive | inactive | inactive |  |
| C=C1CC[C@H](O)C/C1=C\C=C1/CCC[C@]2(C)[C@@H]([C@H](C)CCCC(C)C)CC[C@@H]12 | inactive |  | 38.5 µM (active) | inactive |  | inactive | inactive | inactive | inactive | inactive | 43.2 µM (active) |
| COc1ccc2cc(S(=O)(=O)N[C@H](CC(=O)N[C@H](Cc3ccc(CN4[C@H](C)CCC[C@@H]4C)cc3)C(=O)N(C)C(C)C)c3ccc4c(c3)OCO4)ccc2c1 | 52 µM (active) | 52 µM (active) | 46.3 µM (active) | 52 µM (active) |  |  | 52 µM (active) | 52 µM (active) | 52 µM (active) | 52 µM (active) | 26.1 µM (active) |
| Nc1c(N=Nc2ccc(-c3ccc(N=Nc4cc(S(=O)(=O)O)c5ccccc5c4N)cc3)cc2)cc(S(=O)(=O)O)c2ccccc12 | 48.9 µM (active) | inactive | 38.9 µM (active) | 38.9 µM (active) |  | inactive | inactive | 48.9 µM (active) | inactive | inactive |  |
| CC/C(=C(\c1ccccc1)c1ccc(OCCN(C)C)cc1)c1ccccc1 |  | 24.7 µM (active) [middle of 5 runs] | 34.6 µM (active) [middle of 5 runs] | 54.9 µM (active) and 19.7 µM (active) and 43.6 µM (active) |  | 35 µM (active) [middle of 5 runs] | 54.9 µM (active) [middle of 4 runs] | 30.9 µM (active) [middle of 4 runs] | 48.9 µM (active) [middle of 5 runs] | 43.6 µM (active) [middle of 5 runs] | 22.1 µM (active) [middle of 5 runs] |
| Nc1c2c(nc3ccccc13)CCCC2 |  | inactive | inactive | inactive | -28% (inactive) and -11.6% (inactive) and 18.3% (inactive) | inactive | inactive | inactive | inactive | inactive |  |
| CCCc1cc(=O)[nH]c(=S)[nH]1 |  | inactive | inactive | inactive | 1.97% (inactive) and 2.41% (inactive) and 2.9% (inactive) | inactive | inactive | inactive | inactive | inactive |  |
| NC1CCCCC1 |  | inactive | inactive | inactive | 1.81% (inactive) [middle of 4 runs] | inactive | inactive | inactive | inactive | inactive |  |
| CCCCCCc1ccc(O)cc1O | inactive | 49.1 µM (active) and 49 µM (active) and inactive | 19.6 µM (active) and 11 µM (active) | inactive |  |  | inactive and 43.6 µM (active) and 21.3 µM (active) | inactive | 49.1 µM (active) and 38.9 µM (active) and 21.3 µM (active) | 49.1 µM (active) and 38.9 µM (active) and 19 µM (active) | 19.6 µM (active) and 12.3 µM (active) |
| COc1cccc(O)c1O | inactive | inactive | inactive | inactive |  | inactive | inactive | inactive | inactive | inactive |  |
| C[C@](N)(Cc1ccc(O)c(O)c1)C(=O)O |  | inactive | inactive | inactive | -19.7% (inactive) and -21.3% (inactive) and 9.87% (inactive) | inactive | inactive | inactive | inactive | inactive |  |
| C1CCC(C(CC2CCCCN2)C2CCCCC2)CC1 (stereo unspecified) |  | 16.9 µM (active) | 19 µM (active) | 21.3 µM (active) |  | 21.3 µM (active) | 12 µM (active) | 5.35 µM (active) | 9.52 µM (active) | 5.35 µM (active) | 10.7 µM (active) |
| CN(C)C(=S)SC(=S)N(C)C | 1.38 µM (active) and 3.01 µM (active) | 1.59 µM (active) and 3.09 µM (active) and 3.79 µM (active) | 2.24 µM (active) and 2.75 µM (active) and 6.74 µM (active) |  |  | 3.99 µM (active) and 21.9 µM (active) | inactive and 3.89 µM (active) | 1.55 µM (active) and 3.38 µM (active) | 3.17 µM (active) and 2.45 µM (active) and 2.39 µM (active) | 2.52 µM (active) and 1.38 µM (active) and 2.39 µM (active) | 1.59 µM (active) and 1.23 µM (active) and 6.01 µM (active) |
| Nc1ccc(O)c([N+](=O)[O-])c1 | inactive |  | inactive | inactive |  | inactive | inactive | inactive | inactive | inactive |  |
